# Autofluor counter: compound fluorescence in toxin protease inhibitor counterscreen | compound autofluorescence counterscreen, microsphere flow cytometry; stronger effect = higher value | fluorescence intensity (concentration not given with the values) | actives 3.1% (n = 360,000) | AID 624483; in the data active = fluorescence intensity above about 16000; inconclusive = no clear call, values can overlap the other calls
# MazF activator: activators of E. coli MazEF toxin-antitoxin RNase, primary screen, biochemical, fluorescence, uHTS; FAM/BHQ RNA-DNA oligo cleavage fluorescence, 5 h; activation, % at 20 µM; actives 0.32% (n = 350,000); AID 504720, 2011; in the data active = activation above about 50%
# BoNT-A LC inh2: BoNT/A light chain protease inhibitors, primary screen, biochemical, flow cytometry, MLPCN library; Botulinum neurotoxin type A light chain protease (Clostridium botulinum A str. ATCC 3502); multiplex microsphere protease substrate cleavage; inhibition, % at 10 µM; actives 0.17% (n = 360,000); note: plate controls were buffer without enzyme for full effect and enzyme alone for no effect
# Vc quorum ag: inducers of Vibrio cholerae quorum light production without autoinducers, primary screen, BH1578 luxS cqsA deficient, single point; AID 588436, 2011; actives 0.16% (n = 350,000); V. cholerae BH1578 lux reporter, luminescence, 6 h; activation, % at 18.7 µM; in the data active = activation mostly above about 9.7%, no sharp cut-off; inconclusive = no clear call, values can overlap the other calls; inactive = mostly below about 3.7%
# Anthrax LF inh2: Bacillus anthracis LF protease inhibitors, primary screen, biochemical, multiplex microsphere, MLPCN library; Lethal factor (Bacillus anthracis), P15917; multiplex microsphere protease cleavage assay; inhibition, % at 10 µM; actives 0.12% (n = 360,000); AID 588501, 2011; note: plate controls were buffer without enzyme for full effect and enzyme alone for no effect
# Target sequence (P15917 whole entry, looked up): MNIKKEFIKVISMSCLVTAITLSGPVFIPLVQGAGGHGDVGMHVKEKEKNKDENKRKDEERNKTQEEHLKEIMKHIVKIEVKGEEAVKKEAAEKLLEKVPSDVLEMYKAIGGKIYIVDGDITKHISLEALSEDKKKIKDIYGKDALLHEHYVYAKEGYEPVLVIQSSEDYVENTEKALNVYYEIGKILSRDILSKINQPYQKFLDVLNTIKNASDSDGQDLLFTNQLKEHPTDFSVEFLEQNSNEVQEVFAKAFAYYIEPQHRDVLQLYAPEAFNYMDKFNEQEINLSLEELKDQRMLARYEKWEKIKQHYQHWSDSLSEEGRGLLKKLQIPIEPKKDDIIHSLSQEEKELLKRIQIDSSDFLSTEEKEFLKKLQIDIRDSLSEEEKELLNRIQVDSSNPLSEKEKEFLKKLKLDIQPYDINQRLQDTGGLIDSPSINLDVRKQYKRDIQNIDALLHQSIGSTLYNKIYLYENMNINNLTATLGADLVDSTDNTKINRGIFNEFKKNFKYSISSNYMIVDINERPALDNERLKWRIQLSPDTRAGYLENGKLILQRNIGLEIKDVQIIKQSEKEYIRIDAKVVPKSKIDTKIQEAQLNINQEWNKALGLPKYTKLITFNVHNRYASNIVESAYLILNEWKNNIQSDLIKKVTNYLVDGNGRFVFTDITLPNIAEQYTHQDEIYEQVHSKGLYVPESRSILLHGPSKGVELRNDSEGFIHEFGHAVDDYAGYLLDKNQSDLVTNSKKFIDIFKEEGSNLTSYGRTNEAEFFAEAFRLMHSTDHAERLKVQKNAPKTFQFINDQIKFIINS
# BoNT F protease: BoNT/F light chain protease inhibitors, primary screen, biochemical, flow cytometry, MLPCN library; Botulinum neurotoxin type F light chain protease (Clostridium botulinum); Multiplex microsphere protease cleavage assay; inhibition, % at 10 µM; actives 0.22% (n = 360,000); AID 588497, 2011; in the data active = inhibition above about 35%, passing the limit was not always enough; inconclusive = no clear call, values can overlap the other calls; note: plate controls were buffer without enzyme for full effect and enzyme alone for no effect
# Starred values were filed as active, the others as inactive; i = inactive; ? = inconclusive; nt = not tested or not shown; + = active, no number. In the library only some 3.9% were active in any assay of this set; here they are far more common. Cut-off read from the data, not from the text of the source, unless noted: active = inhibition above about 30%; inconclusive = no clear call, values can overlap the other calls; inactive = below that.
SMILES,Autofluor counter,MazF activator,BoNT-A LC inh2,Vc quorum ag,Anthrax LF inh2,BoNT F protease
CCCCN(C)C(=O)c1oc2ccc(S(=O)(=O)N3CCCCCC3)cc2c1C,23104*,0.1,-1.3,-0.2,-10.2,-1.5
O=C(NCC1CCCCC1)c1csc([C@@H]2O[C@H](CO)[C@H](O)[C@H](O)[C@H]2O)n1,3751,nt,0.0,i,-5.2,-7.0
CCOC(=O)C1=CCN(S(=O)(=O)c2ccccc2Cl)C1c1cccc(F)c1 (stereo not given),5601,nt,0.6,nt,9.5,-3.3
C=CCn1c(N2C(=O)CC(Cc3ccccc3)C2=O)nc2ccccc21 (stereo not given),22688*,2.1,-0.6,11.1,-2.3,-2.2
CNC(=S)NNc1nc(C)cc(C)n1,3329,-4.4,-0.2,-0.7,-3.4,-6.9
CN1/C(=C/C2CC(=O)N(c3cccc4ccccc34)C2=O)C(C)(C)c2ccccc21 (stereo not given),20679*,15.4,15.9,-0.2,-12.5,15.8
Cc1ccc(C(C)NC(=O)/C(C#N)=C\c2c(C)[nH]c3ccccc23)cc1 (stereo not given),11242,11.2,0.3,-12.5,-4.2,5.2
CC1(C(=O)NS(C)(=O)=O)CCN1C(=O)C/C=C/c1ccccc1 (stereo not given),3698,nt,0.4,i,-1.2,5.0
COc1ccc(N2CCN(c3oc(COc4ccccc4Cl)nc3C#N)CC2)cc1,19893*,-4.3,?,i,-9.5,-1.3
Cc1noc(C)c1C(=O)Nc1sc2c(c1C(N)=O)CCC2,10966,27.7,0.3,i,-4.8,8.2
CN(C(=S)Nc1ccccc1F)C1(c2ccccc2Cl)CCCCC1=O (stereo not given),20195*,2.9,-1.4,-0.2,-5.2,-4.1
O=c1[nH]c(CSc2nnc(-c3ccccc3)n2C2CCCCC2)nc2ccccc12,22043*,-9.7,2.6,2.7,0.4,2.8
COc1ccc(C2C(C(=O)N3CCOCC3)=C(C)NC3=C2C(=O)CC(C)(C)C3)cc1O (stereo not given),23700*,1.8,-1.0,i,-1.6,-4.0
O=C(c1cc2ccccc2[nH]1)N1CCOCC1,3384,-0.8,-0.6,0.3,1.1,-5.0
CC(=O)N1CCN(C(=O)c2cc3ccccc3o2)CC1,4079,3.4,-4.7,-0.3,8.1,-13.3
Cc1ccc(OC(=O)COc2ccccc2C)cc1,3589,8.2,-5.5,i,8.3,-11.2
CC1C(O)=C(c2ccccc2)P(=O)(Cc2ccccc2)C1C (stereo not given),4110,nt,0.4,nt,-2.2,-4.5
Cc1cc(C)n(-c2ccccc2[N+](=O)[O-])n1,3572,-30.9,-0.3,i,4.3,2.2
Cc1ccc(C(=O)C(OC(=O)CCC(=O)Nc2cccc(C)c2)c2ccccc2)cc1 (stereo not given),5221,-0.9,-0.3,-0.2,-4.0,-3.2
CCCN1C(=O)/C(=C2\SC(N3CCCCC3)=NC2=O)c2ccccc21,3963,5.9,0.4,4.5,-3.9,?
O=C(Oc1nsnc1N1CCOCC1)c1ccccc1,11236,4.0,-0.2,i,-2.6,-4.7
COc1ccccc1-n1c([S-])c(C(=O)Nc2ccccc2C(F)(F)F)[n+]2ccc(C(=O)NCCO)cc12,4782,-7.0,36.5*,-0.4,11.9,5.5
COc1cc(C2=NOC(C(=O)N3CCN(c4ccc(F)cc4)CC3)C2)cc(OC)c1OC (stereo not given),17355*,-1.6,-2.6,-0.2,-2.8,-2.5
Cc1ccc(C(=O)Oc2coc(CSc3nnc(NC(=O)C4CC4)s3)cc2=O)cc1C,1984,4.5,34.3*,i,0.5,-7.4
O=C(CSc1nnc(-c2ccccc2O)o1)N1CCc2ccccc2C1,20351*,-3.7,?,i,1.1,-1.2
COc1ccc(NS(=O)(=O)c2cc(NC(=O)CCc3ccc(OC)c(OC)c3)ccc2N2CCOCC2)cc1,4186,3.2,-1.2,i,2.2,-20.6
COc1ccc(N2CCC(CNC(=O)Nc3ccccc3)C2)cc1 (stereo not given),19305*,-3.7,6.1,i,-12.7,-21.9
CC(CN1CCCC1)C(=O)NN (stereo not given),4345,5.2,-0.1,-0.3,-2.0,-0.9
